Reference: PubChem BioAssay (EPA / NIEHS)
Records with an inconclusive call do not appear. Active and inactive are the calls of the source. The calls were made as follows, unless noted: active = hit-call score of the fitted dose curve at least 0.9, where 1 is the maximum; inactive = score below 0.9.

Key:
[1] = molecular target: Bile acid receptor (Homo sapiens) (UniProt Q96RI1); experiment: ATG_FXR_TRANS: Attagene TRANS-FACTORIAL HepG2 Assay for Farnesoid X Receptor (FXR) (AID 2282979; active = hit-call score of the fitted dose curve at least 0.9, where 1 is the maximum;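 also: hits raise reporter mRNA above DMSO so AC50 marks FXR activation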); conditions: HepG2 Attagene TRANS FXR-GAL4 reporter transcription
Sequence of Bile acid receptor (Homo sapiens) (Q96RI1 whole entry, looked up, the tested form may be a part): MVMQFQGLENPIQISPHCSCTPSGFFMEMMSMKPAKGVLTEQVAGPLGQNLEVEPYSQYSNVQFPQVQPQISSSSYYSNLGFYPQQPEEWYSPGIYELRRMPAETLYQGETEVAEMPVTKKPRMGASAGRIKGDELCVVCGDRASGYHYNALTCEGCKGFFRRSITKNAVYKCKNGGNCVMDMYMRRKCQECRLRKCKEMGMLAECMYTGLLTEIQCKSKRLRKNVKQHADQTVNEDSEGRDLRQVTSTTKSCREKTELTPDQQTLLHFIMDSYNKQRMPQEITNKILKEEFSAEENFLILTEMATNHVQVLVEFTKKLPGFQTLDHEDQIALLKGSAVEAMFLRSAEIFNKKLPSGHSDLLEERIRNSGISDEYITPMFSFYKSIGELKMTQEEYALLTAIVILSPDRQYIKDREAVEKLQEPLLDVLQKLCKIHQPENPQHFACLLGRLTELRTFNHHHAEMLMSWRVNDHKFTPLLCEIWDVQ
Procedure, shortened: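 Reporter transcripts from transfected HepG2 cells were measured 24 h after dosing, using RT-PCR with capillary electrophoresis of 6-FAM-labelled fragments. The read-out reflects activity of exogenous FXR-Gal4 chimera on GAL4-UAS units, with induction relative to DMSO.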

[2] = molecular target: Hepatocyte nuclear factor 4-alpha (Homo sapiens) (UniProt P41235); experiment: ATG_HNF4a_TRANS: Attagene TRANS-FACTORIAL HepG2 Assay for human Hepatocyte Nuclear Factor 4 alpha (HNF4a) (AID 2282982; active = hit-call score of the fitted dose curve at least 0.9, where 1 is the maximum); conditions: HepG2 HNF4a transactivation reporter, mRNA readout
Sequence of Hepatocyte nuclear factor 4-alpha (Homo sapiens) (P41235 whole entry, looked up): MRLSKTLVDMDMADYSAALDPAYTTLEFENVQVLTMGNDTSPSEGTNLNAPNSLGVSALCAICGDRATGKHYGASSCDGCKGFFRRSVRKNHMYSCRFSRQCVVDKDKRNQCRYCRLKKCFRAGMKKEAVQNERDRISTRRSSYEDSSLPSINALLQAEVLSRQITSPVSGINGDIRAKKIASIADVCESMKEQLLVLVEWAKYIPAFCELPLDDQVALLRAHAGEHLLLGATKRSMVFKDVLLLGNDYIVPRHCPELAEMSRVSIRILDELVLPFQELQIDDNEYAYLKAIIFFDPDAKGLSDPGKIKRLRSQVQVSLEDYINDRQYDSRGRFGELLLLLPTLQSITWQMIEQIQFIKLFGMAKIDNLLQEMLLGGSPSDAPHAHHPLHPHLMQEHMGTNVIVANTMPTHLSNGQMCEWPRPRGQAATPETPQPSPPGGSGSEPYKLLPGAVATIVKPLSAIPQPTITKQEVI
Procedure, shortened: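 Transient MRTU transfection of HepG2, 24 h dosing. Readout: reporter mRNA via RT-PCR + capillary electrophoresis, fluorescence; activity fit upward relative to DMSO control.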

[3] = ATG_M_06_TRANS: Attagene TRANS-FACTORIAL HepG2 Assay for M06 Transcription Factor (Internal Marker) (AID 2282983; active = hit-call score of the fitted dose curve at least 0.9, where 1 is the maximum); conditions: HepG2 Attagene TRANS M06 internal marker reporter
Procedure, shortened: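 Background-control reporter readout: after 24 h chemical exposure of transiently transfected HepG2 (GAL4-UAS reporter units), mRNA quantified by RT-PCR with fluorescent labeling and capillary electrophoresis. Gain-of-signal fitting against DMSO baseline.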

[4] = molecular target: Transcriptional activator Myb (Homo sapiens) (UniProt P10242); experiment: ATG_Myb_CIS: Attagene CIS-FACTORIAL HepG2 Assay for human Myeloblastosis (Myb) Proto-Oncogene Transcription Factor (AID 2282986); conditions: HepG2 Attagene CIS-FACTORIAL Myb reporter transcription; actives raise or lower the signal
Sequence of Transcriptional activator Myb (Homo sapiens) (P10242 whole entry, looked up): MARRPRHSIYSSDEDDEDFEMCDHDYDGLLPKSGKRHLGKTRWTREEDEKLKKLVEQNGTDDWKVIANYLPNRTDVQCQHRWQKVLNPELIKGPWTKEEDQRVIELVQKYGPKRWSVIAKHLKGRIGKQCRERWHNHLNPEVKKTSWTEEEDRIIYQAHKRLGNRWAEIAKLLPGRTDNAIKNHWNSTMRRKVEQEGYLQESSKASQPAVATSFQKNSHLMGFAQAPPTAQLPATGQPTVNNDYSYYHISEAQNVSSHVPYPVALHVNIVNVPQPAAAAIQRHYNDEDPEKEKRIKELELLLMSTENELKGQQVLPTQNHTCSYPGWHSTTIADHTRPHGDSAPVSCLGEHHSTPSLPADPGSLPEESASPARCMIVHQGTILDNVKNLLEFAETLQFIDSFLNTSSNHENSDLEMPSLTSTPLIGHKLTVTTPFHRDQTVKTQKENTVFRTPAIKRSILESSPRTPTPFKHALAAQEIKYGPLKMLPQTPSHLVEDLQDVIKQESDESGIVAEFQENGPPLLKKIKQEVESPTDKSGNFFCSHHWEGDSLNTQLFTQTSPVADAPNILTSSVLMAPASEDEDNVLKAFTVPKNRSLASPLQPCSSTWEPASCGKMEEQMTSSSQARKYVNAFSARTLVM
Procedure, shortened: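 After 24 h of compound dosing, total RNA from transfected HepG2 cells is reverse-transcribed and the reporter sequences amplified, labeled and separated by capillary electrophoresis. Values come from bidirectional fitting against DMSO.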

[5] = molecular target: Nuclear respiratory factor 1 (Homo sapiens) (UniProt Q16656); experiment: ATG_NRF1_CIS: Attagene CIS-FACTORIAL HepG2 Assay for human Nuclear Respiratory Factor 1 (NRF1) Orphan Gene (AID 2282987); conditions: HepG2 NRF1 cis-element reporter, Attagene multiplex; actives raise or lower the signal
Sequence of Nuclear respiratory factor 1 (Homo sapiens) (Q16656 whole entry, looked up): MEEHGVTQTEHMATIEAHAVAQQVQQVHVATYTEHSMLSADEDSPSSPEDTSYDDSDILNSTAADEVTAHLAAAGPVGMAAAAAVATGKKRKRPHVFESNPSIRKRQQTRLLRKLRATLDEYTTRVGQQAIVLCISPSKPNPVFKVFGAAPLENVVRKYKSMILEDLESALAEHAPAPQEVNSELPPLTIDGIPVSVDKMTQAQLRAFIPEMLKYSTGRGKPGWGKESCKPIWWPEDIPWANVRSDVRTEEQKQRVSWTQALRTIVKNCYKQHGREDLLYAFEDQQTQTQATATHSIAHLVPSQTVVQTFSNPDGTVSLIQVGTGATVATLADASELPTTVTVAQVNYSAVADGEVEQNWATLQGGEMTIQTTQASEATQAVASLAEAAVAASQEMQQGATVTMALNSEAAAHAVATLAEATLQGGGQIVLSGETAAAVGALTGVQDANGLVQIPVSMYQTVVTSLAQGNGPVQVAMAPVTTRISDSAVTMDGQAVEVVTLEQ
Procedure, shortened: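 Measured: fluorescent reporter-specific RT-PCR products from transfected HepG2 cells, separated by capillary electrophoresis. Exposure lasted 24 h. Analysis used bidirectional curve fitting with DMSO as negative control.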

[6] = ATG_NFI_CIS: Attagene CIS-FACTORIAL HepG2 Assay for human Nuclear Factor I (NFI) (AID 2282989); conditions: HepG2 cis-regulatory reporter, NFI response element transcription; actives raise or lower the signal
Procedure, shortened: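 Multiplexed cis-reporter system in human HepG2 cells reports native TF activity as reporter mRNA induction 24 h post-dose. Fragments labelled with 6-FAM, HpaI-digested and resolved by capillary electrophoresis; activity fitted both directions versus DMSO.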

[7] = molecular target: Myc proto-oncogene protein (Homo sapiens) (UniProt P01106); experiment: ATG_Myc_CIS: Attagene CIS-FACTORIAL HepG2 Assay for human Myelocytomatosis (Myc) Proto-Oncogene Transcription Factor (AID 2282990); conditions: HepG2, Attagene cis-reporter transcription factor activity; actives raise or lower the signal
Sequence of Myc proto-oncogene protein (Homo sapiens) (P01106 whole entry, looked up, the tested form may be a part): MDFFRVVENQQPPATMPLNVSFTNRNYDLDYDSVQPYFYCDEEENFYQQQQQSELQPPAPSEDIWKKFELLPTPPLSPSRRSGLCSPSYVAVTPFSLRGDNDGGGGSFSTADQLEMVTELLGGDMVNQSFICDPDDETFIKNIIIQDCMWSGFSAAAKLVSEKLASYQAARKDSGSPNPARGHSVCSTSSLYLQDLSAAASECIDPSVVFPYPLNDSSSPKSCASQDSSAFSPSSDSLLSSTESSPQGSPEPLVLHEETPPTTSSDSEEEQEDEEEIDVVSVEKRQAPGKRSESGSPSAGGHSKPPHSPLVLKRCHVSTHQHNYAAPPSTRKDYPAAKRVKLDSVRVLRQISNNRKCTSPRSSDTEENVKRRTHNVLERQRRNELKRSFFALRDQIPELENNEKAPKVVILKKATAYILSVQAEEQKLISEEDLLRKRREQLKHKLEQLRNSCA
Procedure, shortened: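 Fluorescence intensity of reporter-specific cDNA fragments, separated by capillary electrophoresis, gives the signal. Transfected HepG2 cells carrying cis-promoter reporter constructs are incubated with compound for 24 h; DMSO serves as baseline.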

[8] = ATG_NF_kB_CIS: Attagene CIS-FACTORIAL HepG2 Assay for human Nuclear Factor Kappa B (NF-kB) (AID 2282991); conditions: HepG2 Attagene cis-factorial NF-kB reporter mRNA; actives raise or lower the signal
Procedure, shortened: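 Fluorescence of labelled RT-PCR products separated by capillary electrophoresis gives reporter mRNA levels from transfected HepG2 cells exposed 24 h; values are fitted in both directions relative to DMSO.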

[9] = ATG_NRF2_ARE_CIS: Attagene CIS-FACTORIAL HepG2 Assay for human Nuclear Factor Erythroid 2 Related Factor 2 (NFR2) response to Antioxidant Response Elements (ARE) (AID 2282992); conditions: HepG2 Attagene ARE/NRF2 reporter, transcription factor activity; actives raise or lower the signal
Procedure, shortened: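 Endogenous transcription factor activity in human liver HepG2 cells is tracked via a cis-element-driven reporter within a multiplexed set. mRNA induction is read by RT-PCR and capillary electrophoresis after 24 h, with DMSO as baseline.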

[10] = ATG_Oct_MLP_CIS: Attagene CIS-FACTORIAL HepG2 Assay for human Octamer-Binding Transcription Factor (Oct) (AID 2282993); conditions: HepG2 Attagene cis-factorial Oct reporter, mRNA; actives raise or lower the signal
Procedure, shortened: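 After 24 h compound exposure, transfected HepG2 cells were lysed for total RNA; reporter-specific cDNA was PCR-amplified, fluorescently labelled and sized by capillary electrophoresis. Bidirectional curve fitting used DMSO as baseline.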

[11] = molecular target: Cellular tumor antigen p53 (Homo sapiens) (UniProt P04637); experiment: ATG_p53_CIS: Attagene CIS-FACTORIAL HepG2 Assay for human p53 Transcription Factor (AID 2282994); conditions: HepG2 p53 cis-element reporter, Attagene mRNA; actives raise or lower the signal
Sequence of Cellular tumor antigen p53 (Homo sapiens) (P04637 whole entry, looked up, the tested form may be a part): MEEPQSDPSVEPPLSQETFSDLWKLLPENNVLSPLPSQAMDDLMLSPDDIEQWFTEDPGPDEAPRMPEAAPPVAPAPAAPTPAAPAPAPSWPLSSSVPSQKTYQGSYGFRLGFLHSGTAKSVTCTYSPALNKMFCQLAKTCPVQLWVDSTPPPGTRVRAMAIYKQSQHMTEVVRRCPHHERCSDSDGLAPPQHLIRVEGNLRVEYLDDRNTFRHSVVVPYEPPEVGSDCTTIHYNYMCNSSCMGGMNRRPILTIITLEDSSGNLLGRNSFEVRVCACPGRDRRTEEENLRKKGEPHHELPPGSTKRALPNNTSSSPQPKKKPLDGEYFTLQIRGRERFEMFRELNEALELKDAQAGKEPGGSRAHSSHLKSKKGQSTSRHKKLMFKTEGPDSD
Procedure, shortened: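 Steps: transfect HepG2 with multiplexed cis reporter constructs; dose chemicals 24 h; extract RNA, reverse-transcribe, PCR-amplify reporter sequences; FAM-label, HpaI-digest, resolve fragments by CE. Activity fitted both directions relative to DMSO.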

[12] = ATG_M_32_TRANS: Attagene TRANS-FACTORIAL HepG2 Assay for M32 Transcription Factor (Internal Marker) (AID 2282984; active = hit-call score of the fitted dose curve at least 0.9, where 1 is the maximum;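 also: transcript level of a background control reporter unit measured by RT-PCR and capillary electrophoresis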); conditions: HepG2 Attagene TRANS M32 internal marker reporter
Procedure, shortened: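 Read-out: fluorescent reporter cDNA fragments resolved by capillary electrophoresis after RT-PCR of total RNA. Transfected HepG2 cells were exposed to chemical for 24 h. Activity scored in the positive direction relative to DMSO.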

[13] = molecular target: Nuclear receptor subfamily 4 group A member 2 (Homo sapiens) (UniProt P43354); experiment: ATG_NURR1_TRANS: Attagene TRANS-FACTORIAL HepG2 Assay for human Nuclear Receptor Related Protein 1 (NURR1) (AID 2282985; active = hit-call score of the fitted dose curve at least 0.9, where 1 is the maximum); conditions: HepG2 Attagene TRANS reporter, mRNA readout
Sequence of Nuclear receptor subfamily 4 group A member 2 (Homo sapiens) (P43354 whole entry, looked up, the tested form may be a part): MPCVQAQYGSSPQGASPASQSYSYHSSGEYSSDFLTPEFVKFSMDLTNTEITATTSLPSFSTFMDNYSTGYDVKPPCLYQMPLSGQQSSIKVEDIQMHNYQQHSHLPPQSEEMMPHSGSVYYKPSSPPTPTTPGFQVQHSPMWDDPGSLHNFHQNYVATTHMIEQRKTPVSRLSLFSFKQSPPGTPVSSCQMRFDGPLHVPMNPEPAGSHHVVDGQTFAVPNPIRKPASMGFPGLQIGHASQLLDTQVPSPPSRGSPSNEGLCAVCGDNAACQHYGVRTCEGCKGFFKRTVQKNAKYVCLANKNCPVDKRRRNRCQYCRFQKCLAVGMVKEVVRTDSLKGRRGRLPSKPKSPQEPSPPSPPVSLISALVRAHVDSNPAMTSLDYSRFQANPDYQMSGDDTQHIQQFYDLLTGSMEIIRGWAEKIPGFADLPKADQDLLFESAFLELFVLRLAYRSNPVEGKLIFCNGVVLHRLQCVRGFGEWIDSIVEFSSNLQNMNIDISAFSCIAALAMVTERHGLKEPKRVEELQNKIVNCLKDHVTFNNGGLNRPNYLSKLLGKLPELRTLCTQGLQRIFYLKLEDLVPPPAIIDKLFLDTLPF
Procedure, shortened: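 Read-out: reporter mRNA induction by RT-PCR plus capillary electrophoresis with fluorescence detection, after 24 h dosing of transfected HepG2 cells. Exogenous NR-Gal4 chimera activity drives GAL4-UAS reporter; activity fitted upward versus DMSO.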

[14] = molecular target: Oxysterols receptor LXR-alpha (Homo sapiens) (UniProt Q13133); experiment: ATG_LXRa_TRANS: Attagene TRANS-FACTORIAL HepG2 Assay for human Liver X Receptor alpha (LXRa) (AID 2282980; active = hit-call score of the fitted dose curve at least 0.9, where 1 is the maximum); conditions: HepG2 Attagene TRANS reporter, LXRa transactivation
Sequence of Oxysterols receptor LXR-alpha (Homo sapiens) (Q13133 whole entry, looked up, the tested form may be a part): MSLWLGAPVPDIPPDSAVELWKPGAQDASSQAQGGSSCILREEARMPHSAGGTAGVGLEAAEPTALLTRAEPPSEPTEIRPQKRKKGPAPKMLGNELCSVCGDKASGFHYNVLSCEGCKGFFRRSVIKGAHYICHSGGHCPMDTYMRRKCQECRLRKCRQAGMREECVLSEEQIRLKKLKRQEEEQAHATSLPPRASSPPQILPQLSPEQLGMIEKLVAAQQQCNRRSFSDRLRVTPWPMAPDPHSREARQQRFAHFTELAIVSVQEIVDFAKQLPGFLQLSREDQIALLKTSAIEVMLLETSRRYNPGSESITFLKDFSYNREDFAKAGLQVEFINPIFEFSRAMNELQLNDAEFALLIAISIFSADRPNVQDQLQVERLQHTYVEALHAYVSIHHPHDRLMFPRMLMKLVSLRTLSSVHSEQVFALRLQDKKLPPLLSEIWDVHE
Procedure, shortened: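 Chemical-induced reporter mRNA measured by RT-PCR with fluorescent labelling and capillary electrophoresis after 24 h dosing of transiently transfected HepG2 cells expressing exogenous NR-Gal4 chimeras; increases scored against DMSO baseline.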

[15] = BSK_3C_TissueFactor: BioMAP Diversity Plus: 3C Assay for Tissue Factor Biomarker Activity (AID 2282997); conditions: BioMAP 3C HUVEC, tissue factor biomarker readout; actives raise or lower the signal
Procedure, shortened: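 Tissue factor on primary human umbilical vein endothelium was read by ELISA 24 h after dosing, gain or loss relative to DMSO. Cytotoxicity ran alongside via SRB (0.1%, TCA-fixed, 560 nm).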

[16] = BSK_3C_uPAR: BioMAP Diversity Plus: 3C Assay for Urokinase-type plasminogen activator receptor (uPAR) Biomarker Activity (AID 2282998); conditions: BioMAP 3C HUVEC, uPAR biomarker ELISA; actives raise or lower the signal
Procedure, shortened: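 Values derive from bidirectional curve fitting relative to DMSO, which served as baseline of activity. uPAR was measured by ELISA in human umbilical vein endothelial primary cultures 24 h after compound addition.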

[17] = BSK_3C_VCAM1: BioMAP Diversity Plus: 3C Assay for Vascular cell adhesion molecule 1 (VCAM1) Biomarker Activity (AID 2282999); conditions: BioMAP 3C HUVEC, VCAM1 ELISA, cytokine-stimulated; actives raise or lower the signal
Procedure, shortened: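 HUVEC primary cells, 24 h compound exposure; VCAM-1 by ELISA; gain/loss of signal fitted bidirectionally vs DMSO baseline.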

[18] = BSK_4H_Eotaxin3: BioMAP Diversity Plus: 4H Assay for Eotaxin 3 Biomarker Activity (AID 2283000); conditions: primary human endothelial cells (HUVEC); actives raise or lower the signal;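 also: CCL26 protein level quantified by ELISA in parallel with SRB cytotoxicity check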
Procedure, shortened: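 Human umbilical vein endothelial cells (BSK_4H system) dosed with test chemical; Eotaxin-3 (CCL26) measured by ELISA 24 h after dosing. Bidirectional curve fitting relative to DMSO negative control as baseline.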

[19] = molecular target: Oxysterols receptor LXR-beta (Homo sapiens) (UniProt P55055); experiment: ATG_LXRb_TRANS: Attagene TRANS-FACTORIAL HepG2 Assay for human Liver X Receptor beta (LXRb) (AID 2282981; active = hit-call score of the fitted dose curve at least 0.9, where 1 is the maximum); conditions: HepG2 Attagene TRANS GAL4-LXRb reporter, mRNA
Sequence of Oxysterols receptor LXR-beta (Homo sapiens) (P55055 whole entry, looked up, the tested form may be a part): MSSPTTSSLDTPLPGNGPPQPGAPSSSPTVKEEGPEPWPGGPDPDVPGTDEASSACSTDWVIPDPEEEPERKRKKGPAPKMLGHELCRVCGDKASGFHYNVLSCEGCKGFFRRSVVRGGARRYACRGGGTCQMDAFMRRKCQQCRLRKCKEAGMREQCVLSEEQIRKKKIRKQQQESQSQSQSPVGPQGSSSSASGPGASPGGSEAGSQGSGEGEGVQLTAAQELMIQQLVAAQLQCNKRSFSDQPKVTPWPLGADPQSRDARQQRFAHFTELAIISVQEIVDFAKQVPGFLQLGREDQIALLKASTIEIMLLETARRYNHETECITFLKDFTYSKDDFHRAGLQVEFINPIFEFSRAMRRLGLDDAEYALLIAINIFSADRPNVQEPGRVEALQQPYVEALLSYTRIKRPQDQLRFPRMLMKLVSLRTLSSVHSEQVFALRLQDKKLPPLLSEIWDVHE
Procedure, shortened: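 Readout: fluorescent reporter mRNA fragments resolved by capillary electrophoresis after RT-PCR. System: transiently transfected human HepG2, exogenous LXRb-Gal4 chimera driving GAL4-UAS reporter, 24 h dosing. Activity fitted upward against DMSO baseline.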

Measured: AC50

C=CC(C)(C)O
inactive: [1] | [2] | [3] | [4] | [5] | [6] | [7] | [8] | [9] | [10] | [11]

CCCCCCCCCCCCCC(=O)O
inactive: [1] | [2] | [3] | [4] | [5] | [6] | [7] | [10] | [11]
active: [9] 65.5 µM

COC(=O)C1=C(C)NC(C)=C(C(=O)OCCN(C)Cc2ccccc2)C1c1cccc([N+](=O)[O-])c1 (stereo not given)
inactive: [12] | [4] | [7] | [8] | [9] | [10]
active: [1] 0.637 µM | [13] 27.2 µM | [5] 6.96 µM

c1ccc2sc(SN(C3CCCCC3)C3CCCCC3)nc2c1
active: [7] 8.17 µM | [16] 7.59 µM
inactive: [1] | [14] | [2] | [4] | [5] | [6] | [8] | [9] | [10] | [15] | [17] | [18]

OC1OC[C@@H](O)[C@H](O)[C@H]1O (stereo not given in full)
inactive: [14] | [19] | [2] | [12] | [4] | [5] | [6] | [7] | [8] | [9] | [10] | [11] | [15] | [16] | [17] | [18]
